Results as given in article PMC4081100, “A DNA-binding-site landscape and regulatory network analysis for NAC transcription factors in Arabidopsis thaliana”.

Each sequence was assayed against T1, GST-NST2(1-184) (Arabidopsis thaliana, UniProt Q9M274 1-184) (assay: universal protein binding microarray (PBM); transcription factors of Arabidopsis thaliana; high values mean tight binding). Conditions: protein: recombinant; tags: GST; chain copies: 2; dsDNA, one strand shown.
T1 sequence: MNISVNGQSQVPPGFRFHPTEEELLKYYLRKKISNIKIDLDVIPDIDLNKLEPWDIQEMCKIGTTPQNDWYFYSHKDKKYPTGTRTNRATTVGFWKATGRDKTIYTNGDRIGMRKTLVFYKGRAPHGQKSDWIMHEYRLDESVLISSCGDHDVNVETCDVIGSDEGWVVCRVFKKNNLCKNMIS
Procedure, shortened: (§1)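 Each value is a normalised enrichment score (E-score) describing binding. The GST-tagged proteins, NAC-domain, full-length or DNA-binding-domain, were induced in cells (zinc-finger proteins with zinc acetate added) and purified on glutathione–Sepharose 4B. They were applied at 200 to 500 nM final, in duplicate, to double-stranded custom all-10-mer Agilent 4 × 180K arrays, and gapped and ungapped 8-mers were scored.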

Sequence | binding signal
AGTCAATG | 0.0628 E-score
GGTCAAGA | 0.08 E-score
CGTTTGAC | 0.0861 E-score
CAGTTGAC | 0.0574 E-score
ACTTGACT | 0.0742 E-score
TCGTCAAA | 0.0744 E-score
GAAAAGTC | 0.0971 E-score
GTTTGACA | 0.0521 E-score
GAATTGAC | 0.0714 E-score

What follows are sequences tested against T2, GST-NTL8 NAC domain (Arabidopsis thaliana, UniProt Q9XIN7 14-156) in the same assay as above. Conditions: protein: recombinant; tags: GST; chain copies: 2; dsDNA, one strand shown.
T2 sequence: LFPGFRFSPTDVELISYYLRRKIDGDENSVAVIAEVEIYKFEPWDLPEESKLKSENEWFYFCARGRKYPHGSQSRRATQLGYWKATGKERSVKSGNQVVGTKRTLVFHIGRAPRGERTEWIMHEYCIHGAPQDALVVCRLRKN
Procedure, shortened: as §1

Sequence | binding signal
GGAAGTCA | 0.0895 E-score
CGTTGACC | 0.123 E-score
GTAGGTCA | 0.0647 E-score
CACGGTCA | 0.063 E-score
GCAGTCAA | 0.0556 E-score
GAAAAGTC | 0.19 E-score
CGAAGTCA | 0.132 E-score
GAAGGTCA | 0.0878 E-score
GAATTGAC | 0.051 E-score
GACTTGAC | 0.0707 E-score

The sequences below were run against GST-WRKY1(266-371) (Arabidopsis thaliana, UniProt Q9SI37 266-371) in the same assay as above. Conditions: protein: recombinant; tags: GST; dsDNA, one strand shown.
GST-WRKY1(266-371), sequence (Q9SI37 266-371): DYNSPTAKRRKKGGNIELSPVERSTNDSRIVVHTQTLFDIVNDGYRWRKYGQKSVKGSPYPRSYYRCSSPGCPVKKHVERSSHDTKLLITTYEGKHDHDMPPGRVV
Procedure, shortened: as §1

Sequence | binding signal
GTTGACGA | 0.453 E-score
CCGTTGAC | 0.49 E-score
GGAAGTCA | 0.429 E-score
GCGTTGAC | 0.488 E-score
AAAGTCTT | 0.429 E-score
AGTCAATG | 0.481 E-score
ATTTGACC | 0.481 E-score
CAGTCAGA | 0.404 E-score
GACCAAGA | 0.403 E-score
CTGACCAC | 0.41 E-score
TGACTGCA | 0.413 E-score
GGTCAAGA | 0.477 E-score
AGGTCAAT | 0.478 E-score
CGTTGACC | 0.496 E-score
TGACCCCA | 0.428 E-score
CGTTTGAC | 0.476 E-score
GTAGGTCA | 0.416 E-score
CAGTTGAC | 0.477 E-score
ACTTGACT | 0.456 E-score
GTGTCAAC | 0.404 E-score

Sequence | binding signal
TCGTCAAA | 0.432 E-score
GAAAGTCA | 0.461 E-score
GGTGGTCA | 0.43 E-score
CACGGTCA | 0.44 E-score
GCAGTCAA | 0.478 E-score
CTCGTCAA | 0.424 E-score
GAAAAGTC | 0.413 E-score
AGGTTGAC | 0.474 E-score
GCTGACCA | 0.462 E-score
GAAGACCA | 0.442 E-score
CGAAGTCA | 0.42 E-score
GTTTGACA | 0.417 E-score
GAAGGTCA | 0.426 E-score
GAATTGAC | 0.439 E-score
CCGTCAAC | 0.451 E-score
GAGTCAAC | 0.487 E-score
GATTTGAC | 0.464 E-score
AGTCAGAC | 0.442 E-score
GACTTGAC | 0.458 E-score
